Among the data in the supplement of paper PMC10849652 are log2 fold change values, retold here.

Targets with a hit are over-represented here; the source holds about 8,800 in all. About 0.5% of all pairs of compound and target were hits. Unmarked numbers belong to inactive results.

Chain of UniProt Q9UBB5 (Q9UBB5 whole entry, looked up): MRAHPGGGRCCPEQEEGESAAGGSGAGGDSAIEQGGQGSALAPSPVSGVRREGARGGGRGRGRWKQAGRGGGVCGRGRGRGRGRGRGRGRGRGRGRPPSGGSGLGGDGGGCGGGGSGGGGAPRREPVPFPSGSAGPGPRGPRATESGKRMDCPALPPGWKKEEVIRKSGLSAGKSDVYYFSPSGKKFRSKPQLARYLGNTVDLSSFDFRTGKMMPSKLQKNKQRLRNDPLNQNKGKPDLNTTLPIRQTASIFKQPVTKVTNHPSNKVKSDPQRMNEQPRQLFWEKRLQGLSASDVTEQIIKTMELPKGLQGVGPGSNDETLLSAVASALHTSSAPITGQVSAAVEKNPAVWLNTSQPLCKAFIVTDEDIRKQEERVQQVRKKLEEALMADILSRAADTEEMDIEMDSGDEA
Chain of UniProt Q7Z3D4 (Q7Z3D4 whole entry, looked up): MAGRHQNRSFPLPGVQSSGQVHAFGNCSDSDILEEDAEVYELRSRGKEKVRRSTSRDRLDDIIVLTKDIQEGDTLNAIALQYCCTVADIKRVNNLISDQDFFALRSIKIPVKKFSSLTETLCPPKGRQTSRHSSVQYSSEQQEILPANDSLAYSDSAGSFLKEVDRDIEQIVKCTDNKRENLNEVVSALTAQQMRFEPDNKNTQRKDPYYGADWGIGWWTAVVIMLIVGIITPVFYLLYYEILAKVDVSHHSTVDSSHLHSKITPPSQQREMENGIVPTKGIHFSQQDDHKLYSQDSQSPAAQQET
Chain of UniProt P49916 (P49916 whole entry, looked up): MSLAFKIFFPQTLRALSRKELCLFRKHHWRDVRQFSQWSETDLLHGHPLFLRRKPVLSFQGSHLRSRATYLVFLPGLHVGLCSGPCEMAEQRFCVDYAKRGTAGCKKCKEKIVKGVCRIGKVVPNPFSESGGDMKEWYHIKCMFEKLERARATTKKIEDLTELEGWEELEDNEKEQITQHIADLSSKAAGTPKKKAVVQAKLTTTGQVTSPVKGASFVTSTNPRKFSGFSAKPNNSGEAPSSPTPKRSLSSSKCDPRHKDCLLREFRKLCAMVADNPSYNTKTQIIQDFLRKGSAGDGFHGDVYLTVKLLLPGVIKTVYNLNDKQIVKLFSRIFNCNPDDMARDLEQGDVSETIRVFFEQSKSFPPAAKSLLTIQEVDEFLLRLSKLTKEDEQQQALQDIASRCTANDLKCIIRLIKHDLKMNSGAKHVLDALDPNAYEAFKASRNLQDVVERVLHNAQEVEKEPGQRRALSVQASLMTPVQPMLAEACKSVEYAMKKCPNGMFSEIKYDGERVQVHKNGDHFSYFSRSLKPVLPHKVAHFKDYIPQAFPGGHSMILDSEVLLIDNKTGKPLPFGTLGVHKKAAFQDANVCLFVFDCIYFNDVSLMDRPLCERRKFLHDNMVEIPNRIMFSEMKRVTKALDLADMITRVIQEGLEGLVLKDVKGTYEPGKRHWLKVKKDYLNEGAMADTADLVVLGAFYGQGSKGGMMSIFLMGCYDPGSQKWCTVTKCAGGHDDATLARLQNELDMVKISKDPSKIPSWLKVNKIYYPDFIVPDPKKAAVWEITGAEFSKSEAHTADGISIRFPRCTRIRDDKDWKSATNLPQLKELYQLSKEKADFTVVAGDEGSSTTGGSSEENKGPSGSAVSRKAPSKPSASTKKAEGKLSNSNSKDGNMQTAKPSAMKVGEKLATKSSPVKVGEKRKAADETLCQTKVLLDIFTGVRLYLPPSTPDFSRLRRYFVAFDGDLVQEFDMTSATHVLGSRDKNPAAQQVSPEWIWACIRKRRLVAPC
Chain of UniProt Q7Z3U7 (Q7Z3U7 whole entry, looked up): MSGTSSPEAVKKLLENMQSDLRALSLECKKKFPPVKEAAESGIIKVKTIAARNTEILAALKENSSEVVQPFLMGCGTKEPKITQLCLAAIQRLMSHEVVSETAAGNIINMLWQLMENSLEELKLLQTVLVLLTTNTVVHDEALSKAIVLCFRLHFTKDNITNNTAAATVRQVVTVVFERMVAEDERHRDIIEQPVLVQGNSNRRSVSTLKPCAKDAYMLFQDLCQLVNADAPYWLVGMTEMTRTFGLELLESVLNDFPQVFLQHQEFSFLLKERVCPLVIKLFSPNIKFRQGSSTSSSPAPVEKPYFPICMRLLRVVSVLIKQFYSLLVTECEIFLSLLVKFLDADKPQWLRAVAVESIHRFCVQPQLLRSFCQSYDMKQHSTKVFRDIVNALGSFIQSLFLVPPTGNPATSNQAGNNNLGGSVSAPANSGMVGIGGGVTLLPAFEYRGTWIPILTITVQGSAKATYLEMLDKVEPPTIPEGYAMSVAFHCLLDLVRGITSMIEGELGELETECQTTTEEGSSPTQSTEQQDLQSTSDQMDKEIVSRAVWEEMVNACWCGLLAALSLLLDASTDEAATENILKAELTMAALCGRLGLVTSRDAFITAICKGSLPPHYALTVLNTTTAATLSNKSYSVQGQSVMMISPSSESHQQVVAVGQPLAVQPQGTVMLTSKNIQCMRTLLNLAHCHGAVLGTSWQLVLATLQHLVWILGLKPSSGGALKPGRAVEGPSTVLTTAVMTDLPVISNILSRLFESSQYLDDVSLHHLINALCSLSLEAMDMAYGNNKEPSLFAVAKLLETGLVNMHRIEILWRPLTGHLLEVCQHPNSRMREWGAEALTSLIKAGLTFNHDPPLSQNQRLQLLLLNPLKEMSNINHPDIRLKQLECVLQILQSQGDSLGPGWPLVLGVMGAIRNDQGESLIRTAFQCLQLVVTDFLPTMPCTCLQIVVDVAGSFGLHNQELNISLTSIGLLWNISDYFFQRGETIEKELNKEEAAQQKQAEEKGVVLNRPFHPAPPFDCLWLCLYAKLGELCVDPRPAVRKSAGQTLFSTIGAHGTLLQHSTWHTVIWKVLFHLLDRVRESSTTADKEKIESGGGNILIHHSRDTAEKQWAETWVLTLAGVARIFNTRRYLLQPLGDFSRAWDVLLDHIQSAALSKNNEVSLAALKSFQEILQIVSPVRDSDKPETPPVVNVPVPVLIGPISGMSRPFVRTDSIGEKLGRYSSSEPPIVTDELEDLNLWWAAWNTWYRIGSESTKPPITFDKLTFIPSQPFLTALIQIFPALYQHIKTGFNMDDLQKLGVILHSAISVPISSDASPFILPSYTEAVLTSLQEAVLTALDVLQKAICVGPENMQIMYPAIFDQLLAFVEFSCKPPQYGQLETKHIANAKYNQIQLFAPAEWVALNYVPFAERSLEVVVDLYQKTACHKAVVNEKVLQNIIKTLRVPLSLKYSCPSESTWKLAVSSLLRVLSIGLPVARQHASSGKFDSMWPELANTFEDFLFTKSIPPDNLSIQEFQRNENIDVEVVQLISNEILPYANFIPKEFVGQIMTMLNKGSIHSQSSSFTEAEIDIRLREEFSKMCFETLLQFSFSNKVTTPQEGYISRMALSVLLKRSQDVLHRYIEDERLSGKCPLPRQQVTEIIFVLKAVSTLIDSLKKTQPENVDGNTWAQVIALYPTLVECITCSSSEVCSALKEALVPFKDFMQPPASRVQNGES
Chain of UniProt Q9P2J5 (Q9P2J5 whole entry, looked up): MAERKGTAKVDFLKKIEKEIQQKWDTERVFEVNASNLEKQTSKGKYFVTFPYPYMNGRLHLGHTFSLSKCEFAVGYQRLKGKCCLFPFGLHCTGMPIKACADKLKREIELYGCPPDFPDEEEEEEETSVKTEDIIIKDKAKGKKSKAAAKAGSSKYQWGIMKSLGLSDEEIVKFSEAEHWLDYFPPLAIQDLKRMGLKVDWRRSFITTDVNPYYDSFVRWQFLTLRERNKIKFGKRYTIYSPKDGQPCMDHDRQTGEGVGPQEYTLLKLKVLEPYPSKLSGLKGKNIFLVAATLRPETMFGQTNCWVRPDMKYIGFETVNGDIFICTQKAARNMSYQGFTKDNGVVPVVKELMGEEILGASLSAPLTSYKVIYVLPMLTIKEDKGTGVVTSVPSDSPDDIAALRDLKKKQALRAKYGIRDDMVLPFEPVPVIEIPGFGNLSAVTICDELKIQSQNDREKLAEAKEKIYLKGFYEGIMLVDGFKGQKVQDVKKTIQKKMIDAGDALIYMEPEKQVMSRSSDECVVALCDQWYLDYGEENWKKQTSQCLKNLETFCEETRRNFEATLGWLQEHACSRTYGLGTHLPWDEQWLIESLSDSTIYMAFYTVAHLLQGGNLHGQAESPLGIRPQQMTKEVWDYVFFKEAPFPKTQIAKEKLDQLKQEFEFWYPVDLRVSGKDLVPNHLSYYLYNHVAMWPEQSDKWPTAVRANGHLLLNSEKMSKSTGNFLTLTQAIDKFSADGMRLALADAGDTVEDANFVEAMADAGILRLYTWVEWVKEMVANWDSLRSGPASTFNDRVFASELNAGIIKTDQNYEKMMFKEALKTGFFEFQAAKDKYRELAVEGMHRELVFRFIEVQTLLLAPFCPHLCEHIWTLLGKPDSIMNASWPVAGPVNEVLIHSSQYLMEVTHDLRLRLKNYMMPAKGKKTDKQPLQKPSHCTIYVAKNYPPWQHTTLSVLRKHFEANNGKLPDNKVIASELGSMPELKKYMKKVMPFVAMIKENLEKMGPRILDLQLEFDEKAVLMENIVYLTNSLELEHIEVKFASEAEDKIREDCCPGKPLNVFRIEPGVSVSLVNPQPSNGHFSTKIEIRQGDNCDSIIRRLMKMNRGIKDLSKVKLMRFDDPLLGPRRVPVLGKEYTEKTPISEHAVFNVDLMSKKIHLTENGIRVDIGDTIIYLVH
Chain of UniProt O95777 (O95777 whole entry, looked up): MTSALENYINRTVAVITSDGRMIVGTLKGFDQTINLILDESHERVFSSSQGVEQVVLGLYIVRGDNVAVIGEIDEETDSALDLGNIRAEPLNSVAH
Chain of UniProt Q15013 (Q15013 whole entry, looked up): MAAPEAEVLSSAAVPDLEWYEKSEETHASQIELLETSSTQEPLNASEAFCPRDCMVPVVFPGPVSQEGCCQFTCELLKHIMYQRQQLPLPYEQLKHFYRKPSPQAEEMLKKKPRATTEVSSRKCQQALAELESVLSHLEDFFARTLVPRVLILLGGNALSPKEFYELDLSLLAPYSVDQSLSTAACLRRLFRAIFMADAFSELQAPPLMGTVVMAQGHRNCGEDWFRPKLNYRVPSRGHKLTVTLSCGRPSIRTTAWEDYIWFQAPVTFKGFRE

Compound in the first test: COC(=O)N[C@@H](C)CNc1nccc(-c2cn(C(C)C)nc2-c2cc(Cl)cc(NS(C)(=O)=O)c2F)n1 [encorafenib]
Kind of test: log2 fold change, soluble protein after heating vs DMSO (PISA); higher = thermal stabilisation; K562 lysate, 10 uM; active = over 0.2 and 3.5 SD of the protein, either way, in both replicates (recomputed). Put shortly: (§1)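 Log-two fold change in thermal stability relative to solvent controls is reported from duplicates. For each sample, crude K562 extract from dounce-homogenised pellets in PBS pH 7.4 with 1 mM MgCl2, at 1 mg/mL protein, was treated with 10 μM compound for 30 min. Aliquots heated for 3 min across 48°C-58°C were pooled, brought to 0.5% NP-40 at 4°C and cleared at 21,000xg for 90 min. The supernatant was quantified by TMTpro 16plex LC-MS/MS with channel sums equalised.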
On to LARS2 (UniProt Q15031), for which the log2 fold change is 0.038.
Still for that read-out and setting: the figure for LYSMD3 (UniProt Q7Z3D4) is 0.031; for MARK3 (UniProt P27448) it is 0.038.
The same measure, in the same setting: the figure for MAP2K2 (UniProt P36507) is -0.046; for MAD2L1BP isoform 3 (UniProt Q15013) it is 0.138.
The same measure, in the same setting: the result for MOCS1 isoform 8 (UniProt Q9NZB8) reads 0.039.
As to LRRC40 (UniProt Q9H9A6), the log2 fold change is 0.021.
For the target MPZL1 (UniProt O95297), the log2 fold change is 0.045.
On the same count and under the same terms, the result for MON2 isoform 5 (UniProt Q7Z3U7) reads 0.034; that for LLGL1 (UniProt Q15334), 0.052; that for MRPL10 isoform 2 (UniProt Q7Z7H8), 0.031.
Still for that read-out and setting: the result for LIMS1 isoform 3 (UniProt P48059) reads 0.004.
On to MED12 isoform 2 (UniProt Q93074), for which the log2 fold change is 0.028.
For METTL7A (UniProt Q9H8H3), the log2 fold change is -0.041.
Still for that read-out and setting: the result for MED17 (UniProt Q9NVC6) reads 0.03.
LSM8 (UniProt O95777): the log2 fold change was 0.032.
Still for that read-out and setting: the result for MFF isoform 2 (UniProt Q9GZY8) reads 0.068; that for LARS (UniProt Q9P2J5), 0.001; that for MAPK9 (UniProt P45984), 0.17.
For the target MED13L (UniProt Q71F56), the log2 fold change was 0.02.
Consider MACROD1 (UniProt Q9BQ69), for which the log2 fold change was 0.029.
The same measure, in the same setting: the result for MRPL46 (UniProt Q9H2W6) reads -0.032.
On the same count and under the same terms, the result for MGST1 (UniProt P10620) reads 0.007; that for MGAT5 (UniProt Q09328), 0.006.
On the same count and under the same terms, the result for MAT2B (UniProt Q9NZL9) reads -0.009; that for MCMBP (UniProt Q9BTE3), -0.001; that for MICB, A0A140T979, -0.027.
For LSS (UniProt P48449), the log2 fold change is 0.031.
Same read-out and setting: the figure for MORF4L1 isoform 2 (UniProt Q9UBU8) is -0.023; for MAPKAPK3 (UniProt Q16644) it is -0.015; for KPNA4 (UniProt O00629) it is 0.02.
Turning to LIG3 (UniProt P49916), the log2 fold change is 0.023.
The same measure, in the same setting: the result for MAP4 (UniProt E7EVA0) reads -0.04.
On the same count and under the same terms, the figure for MLST8 (UniProt Q9BVC4) is -0.012; for LSG1 (UniProt Q9H089) it is 0.046.
Consider MPP1 (UniProt Q00013), for which the log2 fold change was -0.015.
The same measure, in the same setting: the result for LRWD1 (UniProt Q9UFC0) reads 0.01.
On the same count and under the same terms, the figure for MBD2 (UniProt Q9UBB5) is 0.013.
Same read-out and setting: the result for MCU (UniProt Q8NE86) reads 0.016.

Compound in the next test: COC(=O)[C@H](CCSC)NC(=O)C1=C(C=C(C=C1)NC[C@H](CS)N)C2=CC=CC=C2
The test is described as above. Put shortly: as §1
In the case of LARS2 (UniProt Q15031), the log2 fold change is -0.115.
With LYSMD3 (UniProt Q7Z3D4), the log2 fold change is -0.124.
The same measure, in the same setting: the result for MARK3 (UniProt P27448) reads 0.129; that for MAP2K2 (UniProt P36507), -0.006.
Same read-out and setting: the figure for MAD2L1BP isoform 3 (UniProt Q15013) is 0.234; for MOCS1 isoform 8 (UniProt Q9NZB8) it is -0.055.
For LRRC40 (UniProt Q9H9A6), the log2 fold change was -0.038.
On the same count and under the same terms, the result for MPZL1 (UniProt O95297) reads -0.082; that for MON2 isoform 5 (UniProt Q7Z3U7), -0.035; that for LLGL1 (UniProt Q15334), 0.108.
Consider MRPL10 isoform 2 (UniProt Q7Z7H8), for which the log2 fold change is 0.183.
Consider LIMS1 isoform 3 (UniProt P48059), for which the log2 fold change was -0.118.
On the same count and under the same terms, the result for MED12 isoform 2 (UniProt Q93074) reads 0.06.
Take METTL7A (UniProt Q9H8H3): the log2 fold change was 0.151.
On the same count and under the same terms, the result for MED17 (UniProt Q9NVC6) reads -0.017; that for LSM8 (UniProt O95777), -0.076.
For MFF isoform 2 (UniProt Q9GZY8), the log2 fold change was -0.113.
Take LARS (UniProt Q9P2J5): the log2 fold change was 0.097.
Same read-out and setting: the figure for MAPK9 (UniProt P45984) is -0.019; for MED13L (UniProt Q71F56) it is 0.021; for MACROD1 (UniProt Q9BQ69) it is -0.074.
Same read-out and setting: the result for MRPL46 (UniProt Q9H2W6) reads 0; that for MGST1 (UniProt P10620), 0.001.
MGAT5 (UniProt Q09328): the log2 fold change is -0.095.
Still for that read-out and setting: the result for MAT2B (UniProt Q9NZL9) reads -0.006; that for MCMBP (UniProt Q9BTE3), 0.074; that for MICB, A0A140T979, -0.506 (active).
Turning to LSS (UniProt P48449), the log2 fold change was 0.02.
On the same count and under the same terms, the result for MORF4L1 isoform 2 (UniProt Q9UBU8) reads -0.021; that for MAPKAPK3 (UniProt Q16644), 0.055.
Same read-out and setting: the result for KPNA4 (UniProt O00629) reads -0.059; that for LIG3 (UniProt P49916), 0.121.
Regarding MAP4 (UniProt E7EVA0), the log2 fold change is -0.117.
Still for that read-out and setting: the result for MLST8 (UniProt Q9BVC4) reads 0.038; that for LSG1 (UniProt Q9H089), 0.303 (active).
As for MPP1 (UniProt Q00013), the log2 fold change was 0.011.
Consider LRWD1 (UniProt Q9UFC0), for which the log2 fold change is 0.11.
The same measure, in the same setting: the figure for MBD2 (UniProt Q9UBB5) is -0.061; for MCU (UniProt Q8NE86) it is -0.035.
